Screening results as filed in PubChem.
TNAP act mid DEA: activates human TNAP at intermediate phosphate acceptor concentration; P05186; purified TNAP, CDP-star luminescence, 100 mM DEA, 30 min; stronger effect = higher value; scale: 0 levamisole-inhibited, 1 vehicle-only enzyme; activation factor at 20 µM; 64,000 tested, under 10 active; AID 813;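 active = activation factor of at least 2 at 20 µM, relative to controls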
FXIIa inh mix: blocks human factor XIIa in pooled compound mixtures | inhibition, % at 5 µM | AID 684 | P00748 | purified FXIIa, fluorogenic substrate | actives 0.2% (n = 62,000)
D1 allo mod: allosteric modulators of human D1 dopamine receptor | P21728 | HEK293 D1, CRE-luciferase, dopamine EC30 potentiation; actives deviate in either direction | B-score at 10 µM | actives 5.9% (n = 58,000);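 active = luminescence count or its row- and column-corrected plate score outside the 99.7% band of the plate's sample wells, on either side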
Candida biofilm: kills Candida albicans biofilms | C. albicans biofilm + clotrimazole, Alamar Blue | inhibition, % at 6 µM | actives 0.14% (n = 85,000) | AID 834;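 active = inhibition above 20%; inactive = inhibition below 20%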;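 also: preformed 24 hr biofilms exposed to compound for 48 hr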
HePTP inhibitor: blocks human HePTP tyrosine phosphatase; actives 0.64% (n = 110,000); inhibition, % at 20 µM; recombinant HePTP phosphatase activity, OD absorbance; AID 521; P35236; in the data active = inhibition above about 50%
Target sequence (P35236 whole entry, looked up): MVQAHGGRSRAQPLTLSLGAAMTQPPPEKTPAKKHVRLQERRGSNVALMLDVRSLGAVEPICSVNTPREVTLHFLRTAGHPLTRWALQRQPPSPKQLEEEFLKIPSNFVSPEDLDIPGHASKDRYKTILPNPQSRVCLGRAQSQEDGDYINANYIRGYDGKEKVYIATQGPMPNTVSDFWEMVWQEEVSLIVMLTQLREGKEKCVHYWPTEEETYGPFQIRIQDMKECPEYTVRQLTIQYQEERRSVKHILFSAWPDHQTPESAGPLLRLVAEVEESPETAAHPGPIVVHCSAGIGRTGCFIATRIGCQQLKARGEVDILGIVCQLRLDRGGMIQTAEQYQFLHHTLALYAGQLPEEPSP
FXIa mix inh: blocks human factor XIa in pooled compound mixtures | P03951 | purified FXIa, fluorogenic substrate | inhibition, % at 5 µM | actives 0.19% (n = 62,000) | AID 680;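 also: each value is inhibition by a whole ten-compound pool holding the compound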
D1 PAM confirm: confirmation of human D1 dopamine receptor allosteric modulators | shares compounds with D1 allo mod | HEK293 D1 CRE-luciferase, dopamine EC30 potentiation; stronger effect = higher value | luminescence at 10 µM | actives 88% (n = 2,200) | AID 642;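 active = luminescence in either of two replicates above the same-plate mean plus 3 SD of the low-dose dopamine control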
D1 no dopamine: D1 (human) signaling in absence of dopamine | shares compounds with D1 allo mod | HEK293 D1 CRE-luciferase, luminescence, no dopamine; stronger effect = higher value | luminescence at 10 µM | actives 0.8% (n = 1,900) | AID 646; in the data active = luminescence above about 3900
Isoprot counter: isoproterenol response counter-screen activity for D1 modulators. luminescence at 10 µM. shares compounds with D1 allo mod. AID 647. HEK293 D1 CRE-luciferase, isoproterenol EC30 counter-screen; stronger effect = higher value. actives 63% (n = 2,200);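 active = luminescence in either replicate above plate mean of wells with a partly effective reference agonist dose plus 3 SD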;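 also: isoproterenol raises cAMP through native beta-adrenoceptor Gs so signal bypasses D1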
Large screens that a line does not name were inactive (follow-up assays come after a bar, where shown). Many of the other results were omitted from the sample, so hits are more common in it than they were. Rule as the data show it, unless noted: active = inhibition above about 20% (passing the limit was not always enough); inactive = the rest.

COc1ccc(C(=O)N2CCN(C(=O)c3ccc(-c4ccccc4)cc3)CC2)cc1OC	none (no result: TNAP act mid DEA, FXIIa inh mix, D1 allo mod, Candida biofilm, FXIa mix inh)
Cc1cnc(NC(=O)c2ccc([N+](=O)[O-])cc2)s1	none (no result: TNAP act mid DEA, FXIIa inh mix, D1 allo mod, Candida biofilm, FXIa mix inh)
CCS(=O)(=O)N1CCC(C(=O)NCc2ccc(F)cc2Cl)CC1	none
COCCCNc1oc(-c2ccccc2F)nc1C#N	D1 allo mod 5.8 | D1 PAM confirm 11980 | D1 no dopamine inactive | Isoprot counter 3472
OC[C@H]1O[C@@H](n2cnc3c(Nc4ccccc4)ncnc32)[C@H](O)[C@@H]1O	D1 allo mod 6.6 | D1 PAM confirm 7048 | Isoprot counter 6212
Nc1ccc2nc(SCC(=O)NCCOc3ccc(Cl)cc3)sc2c1	none (no result: TNAP act mid DEA, FXIIa inh mix, D1 allo mod, Candida biofilm, FXIa mix inh)
COc1cccc(C2c3c(oc4ccc(F)cc4c3=O)C(=O)N2CCCN2CCOCC2)c1 (stereo unspecified)	D1 allo mod 3.76 | D1 PAM confirm inactive | D1 no dopamine inactive | Isoprot counter inactive
Cc1nn(CCC(=O)O)c2nc(-c3cccnc3)cc(C(F)(F)F)c12	D1 allo mod 5.4 | D1 PAM confirm 8896 | Isoprot counter inactive
O=C(O)c1cc2c(s1)-c1ccccc1OC2	none (no result: D1 allo mod)
C=CCc1c(C)nc2cc(-c3cccc(F)c3)[nH]n2c1=O	none (no result: TNAP act mid DEA, FXIIa inh mix, D1 allo mod, Candida biofilm, FXIa mix inh)
CCOC(=O)C1=C(C)N=c2s/c(=C\c3ccc(I)cc3)c(=O)n2C1c1ccc(O)cc1 (stereo unspecified)	none (no result: TNAP act mid DEA, FXIIa inh mix, D1 allo mod, Candida biofilm, FXIa mix inh)
CC1(c2ccccc2)C(C#N)=C(N)OC2=C1C(=O)CCC2 (stereo unspecified)	none (no result: TNAP act mid DEA, FXIIa inh mix, D1 allo mod, Candida biofilm, FXIa mix inh)
CCC(C)(C(=O)NC1CCCC1)N(Cc1ccco1)C(=O)c1ccc2c(c1)OCO2 (stereo unspecified)	D1 allo mod 4.86 | D1 PAM confirm inactive | D1 no dopamine inactive | Isoprot counter inactive
CCOc1cc(-c2noc(-c3cccnc3)n2)ccc1OC	D1 allo mod 19 | D1 PAM confirm 21224 | Isoprot counter 3220
O=C1c2oc3ccc(F)cc3c(=O)c2C(c2ccc(F)cc2)N1CCCN1CCOCC1 (stereo unspecified)	none
CCOCC(=O)Nc1nnc(Cc2ccc(OC)cc2)s1	none (no result: TNAP act mid DEA, FXIIa inh mix, D1 allo mod, HePTP inhibitor, FXIa mix inh)
COc1ccc(-c2coc3cc(O)ccc3c2=O)cc1OC	D1 allo mod 4.6 | D1 PAM confirm 9756 | D1 no dopamine inactive | Isoprot counter inactive
O=C1N/C(=N\Nc2ccccc2)S/C1=C\c1ccc(Cl)cc1Cl	none (no result: TNAP act mid DEA, FXIIa inh mix, D1 allo mod, Candida biofilm, FXIa mix inh)
COC(=O)c1ccc(COc2nc(C)cc(C)c2C#N)o1	D1 allo mod 3.6 (no result: Candida biofilm) | D1 PAM confirm 11580 | D1 no dopamine inactive | Isoprot counter inactive
CC1=NN(c2ccccc2)C(=O)/C1=C\c1cn(CCC#N)nc1-c1ccc(C)o1	none (no result: TNAP act mid DEA, FXIIa inh mix, D1 allo mod, Candida biofilm, FXIa mix inh)
COc1cc(-c2nc(S(=O)(=O)c3ccc(C)cc3)c(N3CCOCC3)o2)cc(OC)c1OC	D1 allo mod 5.4 | D1 PAM confirm 8652 | D1 no dopamine inactive | Isoprot counter 5140
Cc1noc(C)c1CSc1nnc2scc(-c3ccc(Cl)cc3)n12	D1 allo mod 7.78 | D1 PAM confirm 18508 | D1 no dopamine inactive | Isoprot counter 4540
Cc1nc2nc(C)n(-c3ccccc3)c2s1	D1 allo mod 15 | D1 PAM confirm 21228 | D1 no dopamine inactive | Isoprot counter 4412
Cc1c(-c2ccccc2)nc(N)c(C#N)c1-c1ccco1	D1 allo mod 5 | D1 PAM confirm 15044 | D1 no dopamine inactive | Isoprot counter inactive
CC1(C)Cc2c(C#N)c(NCCc3ccccc3)nc(-c3ccco3)c2CO1	none (no result: FXIIa inh mix, D1 allo mod, FXIa mix inh)
C=CCNc1nc(NC(C)(C)CO)nc(OCC)n1	none
CC(=O)NC(=Nc1nc2ccccc2s1)NC(C)=O	none (no result: TNAP act mid DEA, FXIIa inh mix, D1 allo mod, Candida biofilm, FXIa mix inh)
Cc1ccc(NC(NC=O)C(Cl)(Cl)Cl)c(C)c1 (stereo unspecified)	none (no result: TNAP act mid DEA, FXIIa inh mix, D1 allo mod, Candida biofilm, FXIa mix inh)
COc1ccc(C(=O)Nc2nnc(Cc3ccc(OC)c(OC)c3)s2)cc1	none (no result: TNAP act mid DEA, FXIIa inh mix, D1 allo mod, Candida biofilm, FXIa mix inh)
